We go through seven compounds from PubChem BioAssay (NCATS).

SMILES strings stand for the structures. Inconclusive results are not listed. Unmarked numbers belong to inactive results. The source made the active and inactive calls. The call rests on the fitted dose curve; in most records, active means well fitted activation curve with a large enough effect; inconclusive means small, poorly fitted or top-dose-only effect, or another doubt; inactive means no such curve, though single readings can be large or run the other way.
Potency means the concentration at half of the fitted maximal effect.

The assay has as its target Rap guanine nucleotide exchange factor 3 (Homo sapiens) (UniProt O95398). The assay can be described thus: Counterscreen qHTS for agonist of cAMP-regulated guanine nucleotide exchange factor 3 (EPAC1) (AID 1645889). Further: nearly all actives have a fitted effect of over 40% in size. On activation: % of control where 0% means no effect. The settings on record: EPAC1 Rap1B-BODIPY-GDP exchange, fluorescence; series mostly up to 154 µM; activation: at the top concentration. In short, it runs like this: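 Rap1B-BODIPY-GDP 250 nM + GDP 50 uM; cpds 7-pt, final 9.74 nM–152 uM (activator mode) or from 7.32 nM upwards (inhibitor mode); RT; FI 480/540 nm at 5 and 30 min, then ± cAMP, reread.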
On to `Cc1cc(OCCCSc2nc(-c3ccc(C(C)(C)C)cc3)nc3cc(=O)[nH]n23)ccc1Cl`, for which the “activation” value was -26%.
Turning to `COc1ccc(CCNC(=O)Cn2nc(C)c3c(C)n(-c4ccc(C)cc4)nc3c2=O)c(OC)c1`, the “activation” value was 10.5%.
On the same count and under the same terms, under `Cc1ccc2c(c1)-c1c(c(C(=O)N3CCN(c4cc(C)ccc4C)CC3)nn1C)CS2` stands -1.64%; under `CC(C)(C)c1ccc(-c2nc(SCCCOc3ccccc3)n3[nH]c(=O)cc3n2)cc1`, -44.1%.
Turning to `CCOC(=O)c1c(NC(=O)c2ccc(S(=O)(=O)N(C)C3CCCCC3)cc2)sc2c1CCN(C(C)C)C2`, the Potency was 20 µM (active).
Regarding `Cc1cccc(OCCCSc2nc(-c3ccc(C(C)(C)C)cc3)nc3cc(=O)[nH]n23)c1C`, the “activation” value was -13.7%.
For the compound `Cc1ccc(Cn2c(Cc3ccccc3)nc3ccccc32)cc1`, the “activation” value was 7.81%.
